Compound activity from PubChem.
CYP2C19 inhib: blocks human cytochrome P450 2C19; P33261; hit rate 21% among 96,000; CYP2C19 Supersomes, luciferin-H EGE luminescence, 30 min; inhibition, % at 5 µM; AID 778;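 active = CYP2C19 inhibition above a set limit at 5 µM in the primary screen, cut at about 50% in these data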;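 note: plate controls were negative control wells for no effect and 2.5 mM tranylcypromine positive control for full effect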
CYP2C9 inhib: inhibitors of human CYP2C9; P11712; CYP2C9 Supersomes, luciferin-H conversion, luminescence; inhibition, % at 5 µM; hit rate 20% among 96,000; AID 777;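 active = blocking of liver enzyme CYP2C9 beyond about 50% at 5 µM, limit read from the data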
Target sequence (P11712 whole entry, looked up): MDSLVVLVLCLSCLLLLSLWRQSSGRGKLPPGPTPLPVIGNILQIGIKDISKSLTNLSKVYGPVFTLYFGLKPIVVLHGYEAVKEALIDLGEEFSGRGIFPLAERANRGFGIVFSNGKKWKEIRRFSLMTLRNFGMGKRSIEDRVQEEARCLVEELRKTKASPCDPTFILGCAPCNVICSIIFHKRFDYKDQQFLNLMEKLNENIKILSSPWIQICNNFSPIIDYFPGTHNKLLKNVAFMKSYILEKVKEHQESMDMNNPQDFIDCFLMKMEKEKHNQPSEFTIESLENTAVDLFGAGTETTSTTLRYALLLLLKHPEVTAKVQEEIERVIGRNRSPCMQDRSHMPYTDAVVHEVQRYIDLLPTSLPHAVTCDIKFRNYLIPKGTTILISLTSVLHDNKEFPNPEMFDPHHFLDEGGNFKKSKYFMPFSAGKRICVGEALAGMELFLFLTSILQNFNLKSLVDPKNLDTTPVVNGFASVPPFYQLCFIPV
CYP2C9 act: CYP2C9 (human) activation; P11712; recombinant CYP2C9, luciferin-H conversion, luminescence; hits give high values; factor 1 = untreated enzyme, 0 = blocked; activation factor at 5 µM; hit rate 1.4% among 96,000; AID 1024;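 active = activation factor of 2 or more for CYP2C9 at a 5 µM dose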;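 note: 0 = sulfaphenazole-blocked wells and 1 = vehicle-only wells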
Cav32 inh: inhibitors of human Cav3.2 T-type calcium channel; O95180; Cav3.2-expressing cells, Fluo-4 calcium fluorescence FDSS; hits give low values; B-score at 10 µM; hit rate 4% among 100,000; AID 449739;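 active = single-dose well whose peak fluorescence ratio is a statistical outlier from its plate by either plate-standardised score or position-corrected B-score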
CYP2C19 act: activators of human cytochrome P450 2C19. recombinant CYP2C19, luciferin-H EGE luminescence; hits give high values; 0 = fully inhibited enzyme, 1 = untreated enzyme. activation factor at 5 µM. 96,000 tested, under 10 active. P33261;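 active = activation factor of at least 2 at 5 µM in the primary screen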;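 note: 0 = wells with 2.5 mM tranylcypromine and 1 = vehicle-only wells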
* marks the source's active call; other numbers are inactive results. Most compounds without a hit are left out; they make up all but 27% or so of the library.

How did CSc1nc(-c2ccccc2)nn1S(=O)(=O)c1ccccc1 do in these assays?
Cav32 inh: 0.55

How did CSc1nc2cc(S(=O)(=O)N3CCOCC3)ccc2s1 do in these assays?
CYP2C19 inhib: 99*; CYP2C9 inhib: 63*; CYP2C9 act: 0.4; Cav32 inh: -0.084; CYP2C19 act: 0

What do the screens show for `CCOc1cc2[nH]c(=O)n(CCCN3CCCC3=O)c(=O)c2cc1OCC`?
CYP2C19 inhib: -4; CYP2C9 inhib: 12; CYP2C9 act: 0.9; Cav32 inh: -0.22; CYP2C19 act: 1

Results for C=CCN1C(=O)/C(=C2/Sc3ccccc3N2CCCS(=O)(=O)O)SC1=S ?
CYP2C19 inhib: 14; CYP2C9 inhib: 60*; CYP2C9 act: 0.4; CYP2C19 act: 0.9

How did CCCC(=O)Nc1ccc(S(=O)(=O)N2CCCC2)cc1 do in these assays?
CYP2C19 inhib: 2; CYP2C9 inhib: 16; CYP2C9 act: 0.8; Cav32 inh: 1.7; CYP2C19 act: 1

How did Cc1ccc(OCC(=O)NCC(=O)n2nc(C)cc2C)cc1 do in these assays?
CYP2C19 inhib: 48; CYP2C9 inhib: -128; CYP2C9 act: 2.3*; CYP2C19 act: 0.5

Results for COc1ccc(C(=O)COc2ccccc2N2C(=O)C3C4C=CC(C4)C3C2=O)cc1 (stereo unspecified) ?
CYP2C19 inhib: 8; CYP2C9 inhib: 12; CYP2C9 act: 0.9; Cav32 inh: 0.026; CYP2C19 act: 0.9

How did O=C(CCN1C(=O)c2ccccc2C1=O)Nc1cccc(S(=O)(=O)N2CCCCC2)c1 do in these assays?
CYP2C19 inhib: 81*; CYP2C9 inhib: 92*; CYP2C9 act: 0.1; Cav32 inh: -1.7; CYP2C19 act: 0.2

How did CCCC(=O)Nc1cc(C)c2c(=O)oc3ccccc3c2n1 do in these assays?
Cav32 inh: -3.9*

How did CC(CN(C)Cc1ccccc1)OC(=O)c1cccs1 (stereo unspecified) do in these assays?
Cav32 inh: -0.14

What do the screens show for `COc1ccc(CCCc2nnc(SCC(=O)N/N=C\c3ccc(O)c(OC)c3)o2)cc1C`?
CYP2C19 inhib: 42; CYP2C9 inhib: 31; CYP2C9 act: 0.7; Cav32 inh: -0.58; CYP2C19 act: 0.6

Results for COc1ccc(S(=O)(=O)N2CCCCC2)cc1C(C)C ?
CYP2C19 inhib: 31; CYP2C9 inhib: 22; CYP2C9 act: 0.8; Cav32 inh: -2.6; CYP2C19 act: 0.7

How did Cn1c(-c2ccc3c(c2)OCO3)cnc1NCc1ccccc1 do in these assays?
CYP2C19 inhib: 32; CYP2C9 inhib: 24; CYP2C9 act: 0.8; Cav32 inh: -2.7; CYP2C19 act: 0.7

Results for CCCC(C)C(=O)Nc1ccc(C(N)=O)cc1 (stereo unspecified) ?
CYP2C19 inhib: -14; CYP2C9 inhib: -20; CYP2C9 act: 1.2; Cav32 inh: 1.2; CYP2C19 act: 1.1

What do the screens show for `COc1ccccc1C(=O)Nn1cnc2ccccc2c1=O`?
CYP2C19 inhib: 13; CYP2C9 inhib: 17; CYP2C9 act: 0.8; Cav32 inh: 0.64; CYP2C19 act: 0.9

Results for COC(=O)C1=C(C)NC2=C(C(=O)CCC2)C1c1cn(Cc2ccc(Br)cc2)nc1-c1ccccc1 (stereo unspecified) ?
CYP2C19 inhib: 48; CYP2C9 inhib: 86*; CYP2C9 act: 0.1; Cav32 inh: -7.3*; CYP2C19 act: 0.5

How did O=C(Nc1cccc(-c2cn3ccccc3n2)c1)c1cccc(Cl)c1 do in these assays?
CYP2C19 inhib: 29; CYP2C9 inhib: 84*; CYP2C9 act: 0.2; Cav32 inh: 0.075; CYP2C19 act: 0.7

How did O=c1[nH][nH]c2nc(C(F)(F)F)cc(C(F)(F)F)c12 do in these assays?
CYP2C19 inhib: 0; CYP2C9 inhib: 6; CYP2C9 act: 0.9; Cav32 inh: 0.93; CYP2C19 act: 1

What do the screens show for `O=C(NCc1ccco1)c1cccc2ccccc12`?
CYP2C19 inhib: 24; CYP2C9 inhib: -203; CYP2C9 act: 3*; Cav32 inh: -0.44; CYP2C19 act: 0.8

How did COC(=O)C[C@H]1c2cc(C(F)(F)F)ccc2S(=O)(=O)N1Cc1ccccc1OC do in these assays?
Cav32 inh: -0.97

How did COc1cc(/C=C2\S/C(=N/S(=O)(=O)c3ccccc3)NC2=O)c([N+](=O)[O-])cc1OC do in these assays?
Cav32 inh: -2.6

What do the screens show for `CC/C(CC(C)(C)c1ccccc1)=N\O`?
CYP2C19 inhib: 79*; CYP2C9 inhib: 25; CYP2C9 act: 0.8; Cav32 inh: 0.72; CYP2C19 act: 0.2
